{"source": "PubChem BioAssay AID720514", "about": "(Broad Institute, 2013)", "note": "In all, about 2,100 compounds went through this assay and about 300 (14%) were called active. Another 2% or so got no clear call; they are omitted.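 How the source made its calls: active means every replicate test run called active, with the signal falling and half-maximal concentration within twice the top valid dose; inconclusive means the replicate test runs disagree in their calls; inactive means every test run inactive, including effects in the opposite direction.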 These entries were drawn from the full list. Entries with a potency or affinity are not part of this list.", "data": [{"assay": "inhibitors of PGC1a acetylation in cells, dose response, cell-based, cherry-picked samples (AID 720514)", "conditions": "U2OS PGC1a acetylation, AlphaLISA, overnight; series mostly up to 19.5 µM", "values": [{"smiles": "CC(=O)Nc1cc(C(=O)OCc2cccc([N+](=O)[O-])c2)ccc1C", "outcome": "inactive"}, {"smiles": "O=C(Nc1c(F)cccc1F)c1ccc(-n2cncn2)nc1", "outcome": "inactive"}, {"smiles": "CC(C)(C)c1ccc(C(=O)Nc2ccc(C(=O)NCc3cccnc3)cc2)cc1", "outcome": "inactive"}, {"smiles": "Cc1ccc(C(=O)c2c[nH]c(C(=O)NCc3cccnc3)c2)cc1", "outcome": "inactive"}, {"smiles": "CCO[C@H]1OC(C(=O)N2CCCCCCC2)=C[C@@H](C2CCCCC2)[C@@H]1CCCO", "outcome": "inactive"}, {"smiles": "Cc1cc(=O)oc2cc(OCC(=O)OCC(=O)Nc3ccccc3F)ccc12", "outcome": "inactive"}, {"smiles": "C[C@@H]1CN([C@H](C)CO)C(=O)c2c(c3ccccc3n2C)-c2ccccc2CO[C@@H]1CN(C)C(=O)c1ccccc1", "outcome": "inactive"}, {"smiles": "C[C@@H]1CN([C@@H](C)CO)C(=O)c2c(c3ccccc3n2C)-c2ccccc2CO[C@@H]1CN(C)C(=O)c1ccccc1", "outcome": "inactive"}, {"smiles": "CC(C)c1ccc(NC(=O)c2ccc3c(c2)CCN3S(C)(=O)=O)cc1", "outcome": "inactive"}, {"smiles": "COc1ccc(-c2cnc3c(c2)C(=O)N([C@H](C)CO)C[C@@H](C)[C@H](CN(C)C(=O)C2CCC2)O3)cc1", "outcome": "inactive"}, {"smiles": "COc1ccc(C#Cc2cnc3c(c2)C(=O)N([C@H](C)CO)C[C@H](C)[C@H](CN(C)S(=O)(=O)c2cccc(F)c2)O3)cc1OC", "outcome": "inactive"}, {"smiles": "COc1ccc(NC(=O)N(C)C[C@H]2OCc3ccccc3-c3c(n(C)c4ccccc34)C(=O)N([C@@H](C)CO)C[C@H]2C)c(OC)c1", "outcome": "inactive"}, {"smiles": "COc1ccc(C#Cc2cnc3c(c2)C(=O)N([C@H](C)CO)C[C@H](C)[C@H](CN(C)S(=O)(=O)c2cccs2)O3)cc1OC", "outcome": "inactive"}, {"smiles": "O=C(Nc1ccc(-c2noc(-c3cccs3)n2)cc1)c1cccnc1", "outcome": "inactive"}, {"smiles": "CCOC(=S)SCC(=O)Nc1nc(C)c(C)s1", "outcome": "inactive"}, {"smiles": "CC(=O)n1cc([C@@H]2C=C(C(=O)Nc3ccccc3)O[C@H](OCc3ccc(CO)cc3)C2)c2ccccc21", "outcome": "inactive"}, {"smiles": "Cc1cc(C(=O)NNS(=O)(=O)c2ccccc2C(F)(F)F)nn1C(C)(C)C", "outcome": "inactive"}, {"smiles": "C[C@@H]1CN([C@@H](C)CO)C(=O)c2c(c3ccccc3n2C)-c2ccccc2CO[C@@H]1CN(C)C(=O)Nc1ccccc1C(F)(F)F", "outcome": "inactive"}, {"smiles": "COc1cccc(S(=O)(=O)N(C)C[C@@H]2Oc3cc(C4=CCCC4)ccc3S(=O)(=O)N([C@H](C)CO)C[C@@H]2C)c1", "outcome": "inactive"}, {"smiles": "O=C(NC(Nc1cc(C(F)(F)F)ccc1Cl)C(=O)c1ccccc1)c1ccccc1", "note": "(configuration not stated)", "outcome": "inactive"}, {"smiles": "CCN(CC)CCNC(=O)c1ccc2c(c1NCCO)C(=O)c1ccccc1C2=O", "outcome": "inactive"}, {"smiles": "CCCCn1c(CN(Cc2ccccc2)Cc2ccccc2)nc2c1c(=O)n(C)c(=O)n2C", "outcome": "inactive"}, {"smiles": "CN1Cc2c(N3CCOCC3)nc3sc(C(=O)c4ccc(Br)cc4)c(N)c3c2CC1(C)C", "outcome": "inactive"}, {"smiles": "O=C(c1ccccc1)C(O)(Cc1ccccc1)c1ccccc1", "note": "(configuration not stated)", "outcome": "inactive"}, {"smiles": "CC1CCN(S(=O)(=O)c2ccc(NC(=O)c3ccccc3F)cc2)CC1", "outcome": "inactive"}, {"smiles": "COc1ccc(S(=O)(=O)N2CCOCC2)cc1NC(=O)CCNC(=O)c1ccc([N+](=O)[O-])cc1", "outcome": "inactive"}, {"smiles": "CCOC(=O)C1=CC[C@@H](c2ccc(OC)cc2)N(S(=O)(=O)c2ccc(C)cc2)[C@H]1CC", "outcome": "inactive"}, {"smiles": "CN(C(=O)C1CC1)C1CCS(=O)(=O)C1", "note": "(configuration not stated)", "outcome": "inactive"}, {"smiles": "CCOc1ccccc1NC(=O)CSc1cn[nH]n1", "outcome": "inactive"}, {"smiles": "O=S1(=O)CCOC[C@H](CC2CCCCC2)N1Cc1ccc(F)cc1", "outcome": "inactive"}, {"smiles": "COc1ccc([C@H]2/C=C\\CN(S(=O)(=O)/C=C/c3ccccc3)[C@@H](C)C(=O)N2Cc2ccc(F)cc2)cc1", "outcome": "inactive"}, {"smiles": "Cc1ccc(CN(CC(O)COc2cccc3[nH]cc(C)c23)C(C)(C)C)cc1", "note": "(configuration not stated)", "outcome": "inactive"}, {"smiles": "C#CCN1[C@H](/C=C/C2CC2)[C@H](Cc2ccccc2)OC(=O)[C@@H]1[C@@H]1N[C@@H](C(=O)OC)C(C)(C)S1", "outcome": "inactive"}, {"smiles": "COc1ccc(S(=O)(=O)N2CCOCC2)cc1NC(=O)CCNC(=O)c1ccc(Cl)cc1", "outcome": "inactive"}, {"smiles": "CCCN(CCC)CCNC(=O)c1cc2c(=O)n(CC)c3ccccc3c2s1", "outcome": "inactive"}, {"smiles": "C[C@@H]1CN([C@@H](C)CO)C(=O)c2cc(C#CC3CCCC3)cnc2O[C@H]1CN(C)C(=O)Nc1ccccc1", "outcome": "inactive"}, {"smiles": "C[C@H]1CN([C@@H](C)CO)C(=O)c2cc(/C=C/c3ccccc3)cnc2O[C@H]1CN(C)C(=O)CN(C)C", "outcome": "inactive"}, {"smiles": "COc1ccc(S(=O)(=O)N(C)C[C@H]2Oc3cc(C4=CCCC4)ccc3S(=O)(=O)N([C@H](C)CO)C[C@@H]2C)cc1", "outcome": "inactive"}, {"smiles": "Cc1ccccc1-c1ccc2c(c1)O[C@H](CN(C)Cc1ccncc1)[C@@H](C)CN([C@@H](C)CO)S2(=O)=O", "outcome": "inactive"}, {"smiles": "CC(C)C#Cc1cnc2c(c1)C(=O)N([C@@H](C)CO)C[C@@H](C)[C@@H](CN(C)C(=O)c1ccccn1)O2", "outcome": "inactive"}, {"smiles": "C[C@H](CO)N1C[C@H](C)[C@H](CN(C)Cc2ccc(C(=O)O)cc2)Oc2ncc(-c3ccccc3)cc2C1=O", "outcome": "inactive"}, {"smiles": "COc1ccc(C)cc1NS(=O)(=O)c1ccc(NC(=O)CN(c2cc([N+](=O)[O-])ccc2C)S(C)(=O)=O)cc1", "outcome": "inactive"}]}]}
